# Measurements taken from ChEMBL document CHEMBL1157539, “Thousands of chemical starting points for antimalarial lead identification” (Nature, 2010).
# Tested on: HepG2
# Assay: GSK_TCMDC: Percent inhibition of human HepG2 cell line. Test compounds present at 10uM.
# Format: functional
row,Structure (SMILES),Inhibition [%]
1,N#Cc1cc(C(=O)c2cc(Cl)ccc2O)cn(-c2cc(Cl)cc(Cl)c2)c1=O,34
2,CN(C)CCOC(=O)C1(O)CCC2CC1C2(C)C.Cl (centres undefined),10
3,COc1ccc(Nc2nccc(N3CCC(NC(=O)C(C)c4ccc(Cl)cc4)CC3)n2)cc1 (centres undefined),18
4,Cc1ccc(Cn2ncc(N3CCCNCC3)c(Cl)c2=O)cc1NC(=O)Nc1ccc(-c2ccccc2)cc1,55
5,CNC(=O)CC(=O)NCCc1ccc(Cl)cc1,0
6,Cc1c(Cc2ccccc2Cl)cnc2nc(N)nc(N)c12.Cl,67
7,CC(C)(C)c1nn(-c2ccc(Cl)cc2)c2[nH]c(=O)c(CNCc3ccc4c(c3)OCO4)cc12,15
8,O=C(C=Cc1ccc(Cl)c(Cl)c1)NCCCCCN1CCCC(CCCNS(=O)(=O)c2ccc(Br)cc2)C1 (centres undefined),43
9,CN1CCN(CCCN(Cc2csc(-c3ccc(CNCc4ccccc4)cc3)n2)C(=O)c2cc(F)cc(F)c2)CC1.O=C(O)C(F)(F)F,60
10,O=C(NC(c1ccc(Cl)cc1)c1ccc2cccnc2c1O)c1ccccc1 (centres undefined),44
11,CC(C)CNCc1cccc(-c2cccc(CN(CCCN3CCN(C)CC3)C(=O)CCC3CCCC3)c2)c1.O=C(O)C(F)(F)F,45
12,COc1ccc(O)c(C(=O)c2cc(C#N)c(=O)n(-c3ccc(Oc4ccccc4)cc3)c2)c1,22
13,CCN1CCc2nc3ccccc3c(C(=O)Nc3ccc(C#N)cc3)c2C1,24
14,O=C(O)/C=C\C(=O)O.OCCN1CCN(C2Cc3ccc(F)cc3Sc3ccc(Cl)cc32)CC1 (centres undefined),56
